# For some assays here: Entries with a potency or affinity are not part of this list.
# Experiments:
# Set-up in all cases: scale not given: direction of the effect not stated beside the values
# [1] = target: Protein translocase subunit SecA (Escherichia coli (strain K12)) (UniProt P10408); experiment: Assay to Identify E. coli SecA ATPase Inhibitors; type: functional; conditions: 30 µM
# [2] = target: T1, Ubiquitin-activating enzyme e1, putative (Leishmania donovani (strain BPK282A1)) (UniProt E9BSI1); experiment: Leishmania donovani Ubiquitin Activating Enzyme (LdE1); type: functional; conditions: 30 µM
# T1 sequence (whole entry): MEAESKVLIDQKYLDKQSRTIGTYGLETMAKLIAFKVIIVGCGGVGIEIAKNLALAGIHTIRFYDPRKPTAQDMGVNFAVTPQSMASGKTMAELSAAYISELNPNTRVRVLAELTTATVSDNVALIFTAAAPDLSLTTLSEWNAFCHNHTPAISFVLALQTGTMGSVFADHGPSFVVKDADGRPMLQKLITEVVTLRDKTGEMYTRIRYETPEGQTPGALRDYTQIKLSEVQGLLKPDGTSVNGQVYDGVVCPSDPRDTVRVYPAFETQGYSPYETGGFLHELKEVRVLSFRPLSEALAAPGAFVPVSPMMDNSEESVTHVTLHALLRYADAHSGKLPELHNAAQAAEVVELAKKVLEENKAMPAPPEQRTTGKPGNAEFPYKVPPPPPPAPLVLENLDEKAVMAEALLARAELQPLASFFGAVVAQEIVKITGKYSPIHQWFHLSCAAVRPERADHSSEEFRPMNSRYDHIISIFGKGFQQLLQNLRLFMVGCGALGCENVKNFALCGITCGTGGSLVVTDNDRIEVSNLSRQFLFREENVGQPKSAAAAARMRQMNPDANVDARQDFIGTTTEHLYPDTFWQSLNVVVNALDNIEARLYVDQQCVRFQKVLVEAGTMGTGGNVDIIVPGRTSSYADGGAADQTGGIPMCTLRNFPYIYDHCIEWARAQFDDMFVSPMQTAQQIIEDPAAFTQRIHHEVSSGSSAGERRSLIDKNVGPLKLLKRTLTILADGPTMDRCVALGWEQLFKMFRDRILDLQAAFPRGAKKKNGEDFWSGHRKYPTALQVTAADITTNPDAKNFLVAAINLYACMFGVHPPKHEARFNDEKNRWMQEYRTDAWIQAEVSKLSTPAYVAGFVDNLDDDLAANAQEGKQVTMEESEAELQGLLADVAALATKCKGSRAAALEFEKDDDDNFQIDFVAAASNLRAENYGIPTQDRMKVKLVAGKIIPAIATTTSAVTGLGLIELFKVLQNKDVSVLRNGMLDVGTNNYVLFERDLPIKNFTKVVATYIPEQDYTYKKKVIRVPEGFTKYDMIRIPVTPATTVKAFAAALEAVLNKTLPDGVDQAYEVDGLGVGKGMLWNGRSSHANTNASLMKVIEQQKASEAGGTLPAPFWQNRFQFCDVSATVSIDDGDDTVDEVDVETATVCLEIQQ
# [3] = target: AMP-activated protein kinase, AMPK (Homo sapiens) (UniProt P54646+O43741+P54619+Q9UGJ0+Q9Y478+Q13131+Q9UGI9); experiment: AMP-dependent Kinase enzyme assay. An in vitro enzyme assay that detects ADP turnover that is directly proportional to AMPK activity. This uses naive AMPK that is activated during the assay with MK-8722; type: functional; conditions: 30 µM
# [4] = target: Sialic acid-binding Ig-like lectin 9 (Homo sapiens) (UniProt Q9Y336); experiment: Hs-Siglec9 ALPHAscreen SOP 20170721; conditions: 10 µM
# [5] = tested on: Trypanosoma cruzi; experiment: Trypanosoma cruzi phosphomannomutase and mannose-1-phosphate guanylyltransferase assay; type: functional; conditions: 10 µM
# [6] = target: T2, Arginase-2, mitochondrial (Homo sapiens) (UniProt P78540); experiment: in vitro enzyme assay to detect the production of urea directly proportional to the activity of Arginase II; type: functional; conditions: 33.3 µM; note: in the data most compounds retested in dose-response had high values
# T2 sequence (whole entry): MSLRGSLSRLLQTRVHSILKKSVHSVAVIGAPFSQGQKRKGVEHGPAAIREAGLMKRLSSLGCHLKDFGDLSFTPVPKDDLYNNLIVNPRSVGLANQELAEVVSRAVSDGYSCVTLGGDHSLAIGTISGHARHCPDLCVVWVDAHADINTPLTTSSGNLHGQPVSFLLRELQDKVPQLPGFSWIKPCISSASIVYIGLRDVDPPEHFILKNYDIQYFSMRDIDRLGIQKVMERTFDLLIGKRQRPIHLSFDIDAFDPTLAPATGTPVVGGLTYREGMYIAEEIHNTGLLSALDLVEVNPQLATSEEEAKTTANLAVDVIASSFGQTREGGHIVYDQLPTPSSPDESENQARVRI
# [7] = target: T3, Proteasome subunit beta (Trypanosoma cruzi) (UniProt O96673); experiment: Trypanosoma cruzi proteasome chymotrypsin-like activity (TcProtChymo) assay.; note: in the data most compounds retested in dose-response had high values; type: functional; conditions: 9.37 µM
# T3 sequence (whole entry): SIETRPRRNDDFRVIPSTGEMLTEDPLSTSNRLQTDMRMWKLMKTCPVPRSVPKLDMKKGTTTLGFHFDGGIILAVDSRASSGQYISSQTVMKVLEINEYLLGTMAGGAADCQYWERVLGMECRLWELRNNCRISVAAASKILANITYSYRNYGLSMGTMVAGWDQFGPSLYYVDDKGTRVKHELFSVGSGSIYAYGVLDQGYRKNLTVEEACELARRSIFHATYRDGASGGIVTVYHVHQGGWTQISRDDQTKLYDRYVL
# [8] = species on record: Homo sapiens; experiment: To identify inhibition of the IFN signalling (Jak-Stat) pathway via expression of an eGFP reporter gene under the control of an IFN-stimulated response element (ISRE) containing MxA promoter.; type: functional; conditions: 30 µM
# [9] = target: T4, Tyrosyl-tRNA synthetase, putative (Trypanosoma cruzi (strain CL Brener)) (UniProt Q4DSP6); experiment: Trypanosoma cruzi tyrosyl tRNA synthetase (TcYRS) _High Tyrosine SOP; type: functional; conditions: 30 µM; note: in the data most compounds retested in dose-response had high values
# T4 sequence (whole entry): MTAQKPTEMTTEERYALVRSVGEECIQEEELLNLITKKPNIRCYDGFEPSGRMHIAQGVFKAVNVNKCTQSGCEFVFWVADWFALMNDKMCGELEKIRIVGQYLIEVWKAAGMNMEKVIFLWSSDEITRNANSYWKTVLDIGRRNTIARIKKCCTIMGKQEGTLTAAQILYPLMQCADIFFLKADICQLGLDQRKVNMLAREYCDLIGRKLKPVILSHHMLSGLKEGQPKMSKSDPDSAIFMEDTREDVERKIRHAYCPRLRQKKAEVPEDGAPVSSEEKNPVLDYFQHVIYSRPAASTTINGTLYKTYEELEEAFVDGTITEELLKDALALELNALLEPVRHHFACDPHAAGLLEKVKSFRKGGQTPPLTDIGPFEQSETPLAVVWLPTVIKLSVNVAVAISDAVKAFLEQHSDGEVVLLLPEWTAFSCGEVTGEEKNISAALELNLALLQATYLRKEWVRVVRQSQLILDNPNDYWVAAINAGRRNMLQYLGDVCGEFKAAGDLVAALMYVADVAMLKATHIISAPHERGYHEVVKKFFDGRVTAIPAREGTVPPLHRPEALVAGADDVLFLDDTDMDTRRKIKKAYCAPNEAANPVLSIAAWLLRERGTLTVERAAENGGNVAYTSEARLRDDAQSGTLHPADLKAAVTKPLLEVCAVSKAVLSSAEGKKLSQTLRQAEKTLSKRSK
# [10] = target: T4, Tyrosyl-tRNA synthetase, putative (Trypanosoma cruzi (strain CL Brener)); experiment: Trypanosoma cruzi tyrosyl tRNA synthetase (TcYRS) SOP; type: functional; conditions: 30 µM
# [11] = target: Chromo domain-containing protein 1 (Saccharomyces cerevisiae (strain ATCC 204508 / S288c) (Baker's yeast)) (UniProt P32657); experiment: ScCHD-1 Enzyme Inhibition Assay; type: functional; conditions: 30 µM; note: in the data most compounds retested in dose-response had high values
# Chromo domain-containing protein 1 (Saccharomyces cerevisiae (strain ATCC 204508 / S288c) (Baker's yeast)), sequence (P32657 whole entry, the tested form may be a part): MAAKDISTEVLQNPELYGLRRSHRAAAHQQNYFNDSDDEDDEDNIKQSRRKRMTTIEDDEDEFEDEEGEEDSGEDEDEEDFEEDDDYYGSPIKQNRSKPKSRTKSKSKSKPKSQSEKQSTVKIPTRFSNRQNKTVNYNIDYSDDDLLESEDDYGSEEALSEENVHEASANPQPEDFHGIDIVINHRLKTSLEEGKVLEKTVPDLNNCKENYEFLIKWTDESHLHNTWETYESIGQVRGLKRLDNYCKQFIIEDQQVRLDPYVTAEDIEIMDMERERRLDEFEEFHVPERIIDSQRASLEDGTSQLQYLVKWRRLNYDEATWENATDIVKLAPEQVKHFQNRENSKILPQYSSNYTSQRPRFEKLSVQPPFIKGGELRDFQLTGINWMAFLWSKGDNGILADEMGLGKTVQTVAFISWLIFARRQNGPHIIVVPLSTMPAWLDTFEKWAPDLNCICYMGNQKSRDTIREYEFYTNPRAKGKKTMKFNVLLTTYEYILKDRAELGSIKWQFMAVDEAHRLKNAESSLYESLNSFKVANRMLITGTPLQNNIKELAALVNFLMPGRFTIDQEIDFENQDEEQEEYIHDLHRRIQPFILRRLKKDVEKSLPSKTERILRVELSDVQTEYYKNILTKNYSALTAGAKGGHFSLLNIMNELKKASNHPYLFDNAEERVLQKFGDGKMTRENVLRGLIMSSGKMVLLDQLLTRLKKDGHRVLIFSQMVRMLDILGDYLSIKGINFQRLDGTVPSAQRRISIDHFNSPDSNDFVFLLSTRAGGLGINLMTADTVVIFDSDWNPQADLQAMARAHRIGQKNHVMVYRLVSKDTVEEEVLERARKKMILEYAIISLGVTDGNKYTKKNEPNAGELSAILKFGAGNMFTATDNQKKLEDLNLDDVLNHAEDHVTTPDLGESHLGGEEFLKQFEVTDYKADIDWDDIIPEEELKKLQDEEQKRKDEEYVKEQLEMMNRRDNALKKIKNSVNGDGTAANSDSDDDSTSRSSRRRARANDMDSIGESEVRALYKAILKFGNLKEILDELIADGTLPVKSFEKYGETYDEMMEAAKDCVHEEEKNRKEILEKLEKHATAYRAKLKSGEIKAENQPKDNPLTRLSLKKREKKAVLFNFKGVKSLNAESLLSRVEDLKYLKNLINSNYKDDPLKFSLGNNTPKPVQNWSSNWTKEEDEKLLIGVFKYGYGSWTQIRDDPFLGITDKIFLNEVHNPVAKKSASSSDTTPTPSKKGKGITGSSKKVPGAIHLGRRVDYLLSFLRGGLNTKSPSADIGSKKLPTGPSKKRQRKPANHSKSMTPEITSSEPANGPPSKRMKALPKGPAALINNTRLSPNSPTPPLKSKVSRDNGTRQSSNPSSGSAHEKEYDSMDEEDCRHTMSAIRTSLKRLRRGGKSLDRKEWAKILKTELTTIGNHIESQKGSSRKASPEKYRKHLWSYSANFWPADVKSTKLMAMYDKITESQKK
# Protein translocase subunit SecA (Escherichia coli (strain K12)), sequence (P10408 whole entry): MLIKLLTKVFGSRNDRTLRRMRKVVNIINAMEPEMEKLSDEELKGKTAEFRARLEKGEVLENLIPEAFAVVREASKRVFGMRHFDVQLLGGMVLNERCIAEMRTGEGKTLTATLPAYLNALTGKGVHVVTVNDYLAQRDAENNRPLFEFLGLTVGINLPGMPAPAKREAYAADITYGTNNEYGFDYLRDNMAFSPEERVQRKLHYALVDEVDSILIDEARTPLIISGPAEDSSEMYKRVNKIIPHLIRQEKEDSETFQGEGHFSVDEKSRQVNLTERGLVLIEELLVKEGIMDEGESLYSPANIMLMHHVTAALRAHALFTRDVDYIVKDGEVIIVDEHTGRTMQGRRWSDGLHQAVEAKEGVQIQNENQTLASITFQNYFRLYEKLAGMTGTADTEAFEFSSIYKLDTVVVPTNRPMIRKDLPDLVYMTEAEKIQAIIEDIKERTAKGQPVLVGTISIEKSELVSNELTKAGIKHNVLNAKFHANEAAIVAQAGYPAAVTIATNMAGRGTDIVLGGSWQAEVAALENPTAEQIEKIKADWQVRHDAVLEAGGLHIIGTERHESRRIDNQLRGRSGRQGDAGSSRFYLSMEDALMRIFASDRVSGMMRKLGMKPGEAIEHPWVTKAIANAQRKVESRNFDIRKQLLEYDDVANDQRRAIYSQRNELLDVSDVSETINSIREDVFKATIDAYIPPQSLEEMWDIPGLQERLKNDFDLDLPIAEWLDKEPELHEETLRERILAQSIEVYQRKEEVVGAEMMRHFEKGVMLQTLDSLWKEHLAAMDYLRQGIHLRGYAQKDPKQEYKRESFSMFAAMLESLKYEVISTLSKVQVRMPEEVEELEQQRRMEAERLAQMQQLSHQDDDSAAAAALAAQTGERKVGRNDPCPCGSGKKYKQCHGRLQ
# Sialic acid-binding Ig-like lectin 9 (Homo sapiens), sequence (Q9Y336 whole entry): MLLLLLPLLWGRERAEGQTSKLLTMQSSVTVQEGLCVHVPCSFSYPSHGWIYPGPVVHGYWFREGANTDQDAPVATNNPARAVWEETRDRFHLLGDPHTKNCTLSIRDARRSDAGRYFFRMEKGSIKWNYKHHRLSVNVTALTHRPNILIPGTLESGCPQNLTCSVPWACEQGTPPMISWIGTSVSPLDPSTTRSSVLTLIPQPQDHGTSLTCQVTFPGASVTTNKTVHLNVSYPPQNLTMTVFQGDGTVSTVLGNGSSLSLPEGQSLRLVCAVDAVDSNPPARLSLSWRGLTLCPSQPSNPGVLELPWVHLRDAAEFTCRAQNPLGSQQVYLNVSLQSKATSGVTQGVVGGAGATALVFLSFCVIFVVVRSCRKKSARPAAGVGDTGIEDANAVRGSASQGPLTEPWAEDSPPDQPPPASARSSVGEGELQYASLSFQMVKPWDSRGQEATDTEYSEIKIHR
Compound,Percent Effect [1] [%],Percent Effect [2] [%],Percent Effect [3] [%],Percent Effect [4] [%],Percent Effect [5] [%],Percent Effect [6] [%],Percent Effect [7] [%],Percent Effect [8] [%],Percent Effect [9] [%],Percent Effect [10] [%],Percent Effect [11] [%]
Cc1cnn(C2CCCN(C(=O)c3ccnc(N(C)C)c3)C2)c1 (stereo not given),-0.378,19,-4.04,-2.57,-1.54,0.645,10.3,19.4,1.04,5.06,-31.1
CCS(=O)(=O)N1CCC(c2nc3ccc(-c4ccccc4)cn3n2)CC1,-0.159,-2.74,-1.18,0.509,5.75,0.399,10,-3.81,-24,8.64,2.57
CC(C)C1CN(c2ncccn2)CCC(=O)N1Cc1ccc(F)cc1 (stereo not given),-4.22,6.94,-1.8,-3.12,-0.291,4.86,7.54,8.83,7.37,12.8,-3.01
O=C(NCC1(CO)CC1)c1cccc2ccccc12,-5.68,2.74,20.9,-5.02,-4.9,-0.455,10.7,0.244,6.45,2.5,-1.94
CCN(CC)CC1CN(CCc2ccccc2)Cc2nccn2C1 (stereo not given),-3.63,-2.74,1.1,4.51,3.77,-1.6,1.28,2.5,7.29,8.64,-0.569
CCC(C)CNc1ccc2oc(COC)nc2c1 (stereo not given),7.14,32.4,-44.5,7.84,-5.08,6.67,20.9,42.4,-6.93,-11,4.53
Cc1cc(C)cc(NS(=O)(=O)c2cc3c(c(C(=O)O)c2)OCCO3)c1,-4.74,6.33,-7.57,3.67,0.308,-5.38,15.4,2.08,-10.4,-5.06,-26.1
CC(C)n1ccc(-c2cc(C(=O)N3CCCC3)c3ccccn23)n1,2.31,13.5,128,-12.1,-4.79,0.319,3.69,65.6,-1.08,-2.56,-12
CC(C)Oc1ccc(CSc2nnc(CN3CCCC3=O)o2)cc1,-7.37,-5.33,-6.5,10,8.28,1.04,9.24,13.4,1.64,6.17,-3.99
CCO[C@H]1CO[C@@]2(CCCN(Cc3nc(C)cs3)C2)C1,-0.479,16.4,-4.62,9.84,3.17,-2.4,7.79,-0.894,8.33,18.5,-4.88

# Reference: ChEMBL document CHEMBL3988442, “University of Dundee, Small-Polar-MMV Screening Library” (2021)
